Among all 68,000 compounds or so, about 2,700 (4%) showed an effect of 50% or more. For the sample, strong results were picked, then their nearest neighbours and some compounds at random.

Experimental findings from ChEMBL document CHEMBL4513216, “Probing the Open Global Health Chemical Diversity Library for Multistage-Active Starting Points for Next-Generation Antimalarials” (ACS Infect Dis, 2020) are described below.

This experiment has as its system Plasmodium berghei. The experiment can be described thus: Screen against P. berghei liver stage (PbLuc), transformed with Luciferase, at 2uM. The format is functional, HepG2. To be noted: tested at 2 uM.
On to `O=C(c1ccoc1)N1CCC2(CC1)COC(COc1ccccn1)C2` (centres undefined), for which the INHIBITION is recorded as 24.51%.

With `CCc1ccc2c(c1)C(CCNC(=O)Cc1ccc(F)cc1)C(=O)N2` (centres undefined), the INHIBITION came out at 33.22%.

In the case of `COc1ccc(C(=O)NCc2cccnc2N2CCOCC2)o1`, the INHIBITION is -49.51%.

Regarding `CC1=N[C@@]2(CC[C@@H]3CN(CC4CC4)C[C@@H]32)C(=O)N1CC(C)C`, the INHIBITION is given as 28.85%.

As to `CCOCCn1c(=O)[nH]c2cc(C(=O)N(C)Cc3nc(C)cs3)ccc21`, the INHIBITION is on record as 51.98%.

Turning to `CCCc1nc(C)c(C(=O)NS(=O)(=O)c2ccc(C#N)cc2)s1`, the INHIBITION turned out to be 55.63%.

Consider `O=C(NCCc1cc(N2CCOCC2)nc(NC2CC2)n1)C1CC1`, for which the INHIBITION is given as 38.45%.

For `Cc1ncc(C(=O)NCCNc2ccncc2)s1`, the INHIBITION is -60.22%.

With `COC(=O)COc1nc(CC(C)C)c2c(c1C#N)CCCC2`, the INHIBITION was 26.06%.

Turning to `Cn1cc(C2CCCN2C(=O)Cc2n[nH]c3ccccc23)cn1` (centres undefined), the INHIBITION came to 63.95%.

Turning to `Cc1cc(C(C)(O)CNC(=O)C2(C)CCCC2)c(C)o1` (centres undefined), the INHIBITION is 65.92%.

Consider `CC(C)CNC(=O)[C@H]1CCS(=O)(=O)[C@@H]2CN(Cc3cccnc3)C[C@H]12`, for which the INHIBITION is listed as 35.07%.

Regarding `COc1ccc(CN(C)C(=O)CN2CC(n3cc(C)cn3)C2)cc1F`, the INHIBITION is given as -6.33%.

In the case of `Clc1ccc2cccnc2c1CN1CCn2c(nnc2C2CC2)C1`, the INHIBITION was 55.36%.

For `CCC1CN(CC(=O)NCCC#N)CCO1` (centres undefined), the INHIBITION was 21.72%.

For `COCC(=O)N1CCN(C(=O)C2CCCCC2)[C@@H](C(=O)OC)C1`, the INHIBITION is given as 72.68%.

For the molecule `Cc1ccc(CN2CCC3(CCC(C(=O)N(C)C)O3)CC2)o1` (centres undefined), the INHIBITION is reported as 5.14%.

In the case of `CC(C)Nc1ncc(-c2csc(NC(=O)C[C@H]3COCCN3)n2)cn1`, the INHIBITION was 22.1%.

For the molecule `CN(Cc1cnn(C)c1)C(=O)C1COc2ccccc2C1` (centres undefined), the INHIBITION was -11.77%.

For the molecule `CNc1cc2c(nn1)CCN(C(=O)c1ccc3c(c1)CCC3)C2`, the INHIBITION turned out to be 29.12%.

Consider `CC(C)CC(NC(=O)c1cccs1)c1nc2cccnc2n1C` (centres undefined), for which the INHIBITION is on record as -19.86%.

For `CN(C)CCCN1CC2(CCN(C(=O)C3(C)CCCCO3)CC2)OC1=O` (centres undefined), the INHIBITION turned out to be -64.97%.

Consider `CCCNC(=O)C1CCN(Cc2csc(C(C)(C)C)n2)CC1`, for which the INHIBITION is -21.58%.

As for `CC(C)NC(=O)Nc1ccc(CNCc2cccc(C#N)c2)cc1`, the INHIBITION was -68.26%.

`CS(=O)(=O)N1CCC[C@H]1c1ncnn1-c1ccc2c(c1)OCO2`: the INHIBITION was -13.17%.

Turning to `CCn1nc(C)c2c1cnn2CCNS(=O)(=O)Cc1ccccc1`, the INHIBITION is 16.97%.

Consider `Cc1cccc(CS(=O)(=O)c2nnc(N3CCOCC3)s2)c1`, for which the INHIBITION is on record as 22.34%.

On to `CC(C)N(CCCNC(=O)C1CC(=O)N(C)C1)S(C)(=O)=O` (centres undefined), for which the INHIBITION stood at 2.97%.

For the molecule `CN1C[C@@H](N)C[C@H]1C(=O)N1CCC(Cc2ccc(F)cc2)CC1`, the INHIBITION is on record as 29.87%.

`COc1c(CNC(C)C(=O)NC2CCCC2)c(C)nn1C` (centres undefined): the INHIBITION stood at 60.34%.

`Cc1ccccc1CNC(=O)Cn1nc(-c2ccc(F)cc2)oc1=O`: the INHIBITION was found to be -25.13%.

Consider `Cc1cnc(N)c(C(=O)C2CCN(C(=O)c3ccccc3F)CC2)c1`, for which the INHIBITION was 21.37%.

With `Cc1cc(CN2CCc3nc(-c4ccncc4)nc(O)c3CC2)c(C)s1`, the INHIBITION is recorded as 17.72%.

As to `c1cnn(C2CN(Cc3nc(-c4ccsc4)no3)C2)c1`, the INHIBITION came out at -5.2%.

Consider `COc1ccc(NC(=O)C(c2ccc(OC)cc2)N2CCOCC2)cc1` (centres undefined), for which the INHIBITION is given as 27.22%.

Regarding `Cn1cc(N2C(=O)CC[C@@H]3[C@H]2CCN3Cc2nccs2)cn1`, the INHIBITION is recorded as -20.87%.

Regarding `Cc1cc(C[S+]([O-])CC(=O)NCc2cccc(Cl)c2)no1` (centres undefined), the INHIBITION is listed as -11.2%.

`Cc1ccc(C(=O)N2Cc3c(CN4CCCCC4)nn(C)c3C2)cc1C`: the INHIBITION is -15.95%.

On to `COc1ccc(F)cc1S(=O)(=O)N1CCC(OC)CC1`, for which the INHIBITION is listed as 28.55%.

As for `CCc1cc(CN(C)C(=O)c2cnc3c(c2)nc(N)n3CC)on1`, the INHIBITION amounted to 6.85%.

Consider `CC(=O)NC(C)(C)c1noc(C2(C#N)CCCCC2)n1`, for which the INHIBITION was 22.41%.

Regarding `COc1cc(C#N)ccc1OCC(=O)NS(=O)(=O)c1ccccc1`, the INHIBITION is listed as -0.89%.

In the case of `CC(C)(C)OC(=O)NCC1CCCCN1Cc1ccncc1` (centres undefined), the INHIBITION came out at 54.29%.

Regarding `CN1C[C@@H](NC(=O)C(C)(C)C)C[C@H]1C(=O)NCc1ncc[nH]1`, the INHIBITION worked out at 67.85%.

Turning to `COc1cccc(C(=O)NS(=O)(=O)c2cccc(C#N)c2)c1`, the INHIBITION is -49.9%.

In the case of `CC(C)Oc1ncc(C(=O)N2CCC(CC(N)=O)CC2)cc1Cl`, the INHIBITION is 64.9%.

For `CN(C)[C@@H]1C[C@@H](CO)N(C(=O)Nc2cccc(F)c2F)C1`, the INHIBITION is -57.1%.

In the case of `O=C1C[C@H]2[C@@H](CCN2C(=O)Cc2cccs2)N1Cc1ccncc1`, the INHIBITION was found to be 17.77%.

Turning to `Cn1cc(CN2CCc3ccc(=O)n(CC4CC4)c3CC2)cn1`, the INHIBITION turned out to be 23.68%.

As for `CC(C)CCOCCNC(=O)Nc1ccc(F)c(C(N)=O)c1`, the INHIBITION is -24.7%.

Regarding `Cc1ccc(C(=O)N2CC3(CCCCC3)c3cc(C(=O)O)ccc32)cn1`, the INHIBITION stood at -46.89%.

Turning to `O=C(NCC1CCN(CCc2ccccc2)C1)NCC1(O)CCC1` (centres undefined), the INHIBITION is -69.19%.

Take `CCc1noc(C2CCCCN2C(=O)c2ccc3c(c2)OCO3)n1` (centres undefined): the INHIBITION is 25.67%.

Consider `O=C(Nc1ccccn1)N(CCO)Cc1ccsc1`, for which the INHIBITION is 58.49%.

Regarding `CCNC(=O)C(C)Oc1ccc(N(C)S(C)(=O)=O)cc1` (centres undefined), the INHIBITION is reported as 33.26%.

Consider `COCCCC(=O)Nc1cc(Cl)c(Cl)cn1`, for which the INHIBITION came out at 66.26%.

With `COc1cccc(CN(C)S(=O)(=O)N2CCOCC2)c1`, the INHIBITION came to 11.97%.

Regarding `COc1cc(C)c(CN2CCC3(CC2)[C@H](O)C[C@@H]3OCCN)cc1C`, the INHIBITION is listed as 72.05%.

With `CCS(=O)(=O)N1CCC2(CCCN(Cc3ccc(F)c(F)c3)C2=O)C1` (centres undefined), the INHIBITION is recorded as 50.59%.

As to `O=C(Nc1ccccc1)C1CN(Cc2nccs2)CC12CCOCC2` (centres undefined), the INHIBITION turned out to be 11.9%.

On to `COCCN1CCCC1Cn1nc(C)cc1C` (centres undefined), for which the INHIBITION was 17.98%.

With `O=C(c1nc2c(o1)CN(CC1CCC1)C2)N1CCCC1`, the INHIBITION came to 12.68%.

Regarding `CN(Cc1cncnc1)[C@@H]1CN(C(=O)c2ccco2)[C@@H]2CCCO[C@H]12`, the INHIBITION amounted to 8.17%.

For `CC(=O)N1CCCN(C(=O)CN(C)c2ccc(Cl)cn2)CC1`, the INHIBITION came out at 12.29%.
